# In paper PMC13494018:
# Unmarked numbers belong to inactive results. No rule for the calls is given here.
# B1: d1r12_design_ppi_408_dldesign_0_cycle1_af2pred (protein)
# chain: MEALAQAGHAANQAAAADPAQAPRAAALLREMIAHARAASAAWLEAQALEAAGGDPAAVAAARAAAAEHQAKAEALAAELKALAEAAA
# B2: d2r6_design_ppi_69_dldesign_0_cycle0_af2pred (protein)
# chain: ALEELRRRASELWRALSPEARQAAARAVNARVAGDEAAAEAILAEQEARDPEQGALARAAADAALAAIDLANAQAAAAARAAAAAA
# B3: d2r7_design_ppi_31_dldesign_0_cycle1_af2pred (protein)
# chain: AEAEALEAGAQVLSIVTATRAQTVAAFAQDPALGRQMYRQLQAAVRLAETTAKAYPAVAAELLAAAAAARAEAQAAL
# B4: d1r12_design_ppi_352_dldesign_0_cycle0_af2pred (protein)
# chain: SRARANYAQLVAESAEGGAKAAEAKAKAAKAAGDEATAKKYEEAAELYREGAALAKAGDIAGAVAKINEAAALLAA
# B5: d1r12_design_ppi_675_dldesign_0_cycle0_af2pred (protein)
# chain: DEARRAGALAFAEQLRASFAATRAAAAALPRASAAAALAGIAASAKQLGAVVPEAAELAAEAAAAAAAVAA
# B6: d1r11_design_ppi_982_dldesign_0_cycle1_af2pred (protein)
# chain: AAAARAQAAQVVADSARAAAKEAEAKAKEAEAKDPAYGKELKANAEKLKAAAEAAEADPAALPEAVKTLIEQTSNMRALEAKLAA
# B7: d1r12_design_ppi_102_dldesign_0_cycle0_af2pred (protein)
# chain: AAAEAAARLAEAEALLAKAKEHAKKAKEAAKAGDLAAANQHATAASAAALAIKELGAPADIQAAADAAVAEAMDAVVAAAKAR
# B8: d1r11_design_ppi_712_dldesign_0_cycle1_af2pred (protein)
# chain: MTPAQQAAQLANQANSYITMAKAALAAGDLETAKEFAELAIEYATQAQKLDPALGTAVKAEAEAVLAQVNAA
# B9: d2r6_design_ppi_333_dldesign_0_cycle0_af2pred (protein)
# chain: MEEEGKKKAEEALKKAEESLKLAKSGKKLKEAEKKFAEALSLMEEAKPYLNKNPEVNKKLSKKLGEAAKALIAAKA
# B10: d2r6_design_ppi_95_dldesign_0_cycle1_af2pred (protein)
# chain: AEAQAQAKAIVQQGYQDARALIDKYGLPVAAKVKVFNLVSAGAIIAEQGGTVEEVAAAVEAALAAAKAAAA
# B11: d1r12_design_ppi_87_dldesign_0_cycle1_af2pred (protein)
# chain: GAALEEAERLMEEAEAALAQAEATGDQRLLGAAMAAAERAVELATREASPEEAAEVERRAAELFARAAEVSQRIAAALLARAAAQA
# B12: d1r12_design_ppi_408_dldesign_0_cycle0_af2pred (protein)
# chain: SLELAEAAHAAGRAAAADPARAAEAGALLKDMIAYALAASAAYREAEALRAAGGDQAAIDAAEAEAKAYEAKSKEKAAELKALAAAAA
# B13: d1r11_design_ppi_627_dldesign_0_cycle1_af2pred (protein)
# chain: AEEVAARAAELTRTVHHGSPEEATAAARELTALVAAASPEAAAAGRRAIAETNKALLAETAAARAAAAAAAAAAAAAAAAAAA
# B14: d2r4_design_ppi_198_dldesign_0_cycle1_af2pred (protein)
# chain: AASAAMRAFTAAYGAANAAVARLYAADPAAGAAAARALQAALDEALALGAATGVAGIEEGAAALAAAAAALAAEAAALAAA
# B15: d1r12_design_ppi_474_dldesign_0_cycle0_af2pred (protein)
# chain: KEELKKEIKKLAKKAKEHAEEAKRTAGDLGAMARHTTEAAAAAEKAQALAAKSGDEEAKKLAKEAKEAAAEATEHLVEAARAAA
# B16: d6r1_design_ppi_2_dldesign_0_cycle0_af2pred (protein)
# chain: EEERRRAIEAAEGAVEAARKNLELFREAHPEATEEIARLEARVEEARREAERAREEGASVEEARRVLERARAVQAEITRALHRANLA
# B17: d1r12_design_ppi_387_dldesign_0_cycle1_af2pred (protein)
# chain: MEAARAAFERRKAALEADRAEAEALLADPATAAEGRALLAALAVRAKAYGKLFAAHDPELGAELTALGEEAAALA
# B18: d2r6_design_ppi_32_dldesign_0_cycle1_af2pred (protein)
# chain: MKEELKKALKNAEDAAATAKQVAASDPEAKAKVEELEKEARKLAKEGLEGTEEKAEEALKRVGELTREILRIASQQFAKQQA
# B19: d1r12_design_ppi_153_dldesign_0_cycle1_af2pred (protein)
# chain: AAAHEAFVAEVTAVADAAADAASAAWLAGQTAGPEWRAVADRLVALAREALRAAADPARAPEARRAAAEAAALAAEAAALVAAA
# B20: d2r6_design_ppi_231_dldesign_0_cycle1_af2pred (protein)
# chain: AAAAEAAAAADERIATGAAAVAAMARVGARRGVEAARRLGERMLEAVTRAMAAEDPAAGARAREVGTAVFEAEIAAAAAAAAA
# B21: d1r12_design_ppi_352_dldesign_0_cycle1_af2pred (protein)
# chain: SAARARYAALVAESAEVGAATYDAAAKAAEAAGDAATAAKYKEAAALYKAGADAAKAGDIAAAVAKINAAAALVAA
# B22: d1r12_design_ppi_293_dldesign_0_cycle1_af2pred (protein)
# chain: AAAAEAARKAALAAAADAHAAGAQAALRAARQAAERGDPEAARTFMDLALTSAQQARDLYDEAGFPEKGKAVYEATRAAVAEVEALL
# B23: d1r11_design_ppi_865_dldesign_0_cycle0_af2pred (protein)
# chain: DAELKAQAAKIAKEAIEKAKKAKDKNEVWRYASQGLAQLTRIAAAGSPEVKAFAAEQAKKLTEEAEKIVAAL
# B24: d2r7_design_ppi_218_dldesign_0_cycle0_af2pred (protein)
# chain: SAAEAEAKRYINHAETTLATAKQLAERSTPEQAARYYRAAGEIAWKDYEKAGEALSPEEGEKMRKKGKEVKEELEKKAKELEEK
# B25: d2r2_design_ppi_470_dldesign_0_cycle1_af2pred (protein)
# chain: AAARARAYVALWQAANRAFAAAFATGSDAALAAARAAAAAAGAVLPGGRDAFLATVDSQAAALRAARAAAAAAAAA
# B26: d2r6_design_ppi_176_dldesign_0_cycle1_af2pred (protein)
# chain: ALREEVEKKMGEVLDLLKELQEKKKKGELTPEQIELMQQSMRELAKAAGYLASGDKVEEAKKEAEKALELAKKALEE
# B27: d2r2_design_ppi_429_dldesign_0_cycle1_af2pred (protein)
# chain: AAAEALRRALGAVLVAAHEAANRAAAERGLAAAEEVLAAGRAAGHALAARHPGAALARRAVDSQVAASAHVARHIAARAAALR
# B28: d2r6_design_ppi_165_dldesign_0_cycle0_af2pred (protein)
# chain: MEVVEKVAELARKAAEAVERNLGEGFALAIQAADLAAEHEEVAEEAAEAAEEVLRKRAEEHPEHRERLLRLAEDFRSAVAHLLAQKA
# B29: d2r6_design_ppi_493_dldesign_0_cycle1_af2pred (protein)
# chain: SATEAQVAAVKAKIDAATQAALNAHAARLTAAGIQAVIQTAYDASKAAGAEVKAGGDPEKAAAAAIKAVNDTAEAAAA
# B30: d1r11_design_ppi_712_dldesign_0_cycle0_af2pred (protein)
# chain: MTPEEKAARLAAAADAYIKMAKAALAAGKLEEAKEFAEAALKAAKEAEKLDPELGAKKAAEAKAVKAEIDAA
# B31: d2r6_design_ppi_356_dldesign_0_cycle0_af2pred (protein)
# chain: SEEELEKTRASLEQLKGLAEWQAAQHPEQAPLYAEAARLAEEGMKATVEEARQLGAQASALLGRAVGAAAA
# B32: d1r12_design_ppi_822_dldesign_0_cycle1_af2pred (protein)
# chain: AAAARAAEAAALAAAVTAAAAAVAAAVAAGTPDEGRAAARAFGRAALGAAARLPEVAPAVDAAADVVSDAYVAAVAAR
# B33: d2r6_design_ppi_69_dldesign_0_cycle1_af2pred (protein)
# chain: GLEAAQAEASRLWRQLTPEGRAAAARAVNARVAGDTAAAAAILAAAKAADPAQGALAEAAAEALLRAIDLANAQAAAEAAARAAAA
# B34: d1r11_design_ppi_460_dldesign_0_cycle1_af2pred (protein)
# chain: AAEEALKRAEELAKEVIELAEKVPEAAALGKKVREALEAARHGAESLMRAAARSTPEAAAVMNESAIAMNEAAIKLAEELRKEIEKIA
# B35: d2r7_design_ppi_460_dldesign_0_cycle1_af2pred (protein)
# chain: AAALAAARAAAAAAAAEAVARAAAEGPGLGLLMANEAARLLREAAAGDAAEVRAAAARLLAFAEQAIAAARANRAQAAAAR
# B36: d2r3_design_ppi_395_dldesign_0_cycle1_af2pred (protein)
# chain: SREALRQAGQLAVQAQTLANRGLALLLADPAAAPEAQALLDQAAALGEQAPVAAPVAETGRAQFAALAARL
# B37: d2r7_design_ppi_474_dldesign_0_cycle1_af2pred (protein)
# chain: MASLEAGYQQFLDSIAALPLDRADAQLAAQAARHRELAARYAAAAEAAADPAVAARLRARARDHEAAAAAVEAIRAEVTARAAARA
# B38: d2r2_design_ppi_370_dldesign_0_cycle1_af2pred (protein)
# chain: RVISPAEIVELHTAANAALREALEGDPEAGLARLRAVADRAAALSPALGAALRAEAEGARAALAAAAAAAAA
# Target: CD276, Q5ZPR3
# Sequence (Q5ZPR3 whole entry): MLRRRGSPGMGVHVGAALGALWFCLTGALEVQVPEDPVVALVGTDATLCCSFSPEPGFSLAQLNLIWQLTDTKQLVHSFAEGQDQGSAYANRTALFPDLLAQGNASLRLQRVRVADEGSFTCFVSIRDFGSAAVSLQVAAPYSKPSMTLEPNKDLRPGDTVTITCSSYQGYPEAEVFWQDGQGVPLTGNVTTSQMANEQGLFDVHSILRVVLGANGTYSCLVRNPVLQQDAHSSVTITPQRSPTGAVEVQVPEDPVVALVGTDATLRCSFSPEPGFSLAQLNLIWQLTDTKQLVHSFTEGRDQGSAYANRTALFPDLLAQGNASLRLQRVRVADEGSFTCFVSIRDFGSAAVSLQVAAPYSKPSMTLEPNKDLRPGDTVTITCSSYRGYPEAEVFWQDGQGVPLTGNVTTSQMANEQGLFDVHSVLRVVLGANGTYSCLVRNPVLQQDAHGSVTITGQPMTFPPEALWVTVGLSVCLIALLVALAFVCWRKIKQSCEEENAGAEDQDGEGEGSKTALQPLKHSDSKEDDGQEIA
row,Binder,binding in a display sort
1,B1,not found
2,B2,not found
3,B3,not found
4,B4,not found
5,B5,not found
6,B6,not found
7,B7,not found
8,B8,not found
9,B9,not found
10,B10,not found
11,B11,not found
12,B12,not found
13,B13,not found
14,B14,not found
15,B15,not found
16,B16,not found
17,B17,not found
18,B18,not found
19,B19,not found

row,Binder,binding in a display sort
1,B20,not found
2,B21,not found
3,B22,not found
4,B23,not found
5,B24,not found
6,B25,not found
7,B26,not found
8,B27,not found
9,B28,not found
10,B29,not found
11,B30,not found
12,B31,not found
13,B32,not found
14,B33,not found
15,B34,not found
16,B35,not found
17,B36,not found
18,B37,not found
19,B38,not found
